# Results reported in PubChem BioAssay (NCATS).
# Inconclusive results are not listed. Unmarked numbers belong to inactive results. Calls follow the shape of the dose curve; as a rule, active = well fitted inhibition curve with a large enough effect; inconclusive = small, poorly fitted or top-dose-only effect; inactive = flat fitted curve, though single readings scatter.
# Test system: Zika virus NS2B-NS3 protease
# Experiment: Primary screen GU AMC qHTS for Zika virus inhibitors (AID 1347154);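 also: 0% = no-inhibitor control and -100% = no-enzyme control; nearly all actives have a fitted effect of over 70% in size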
# Conditions: Zika NS2B-NS3 unlinked protease, AMC fluorogenic substrate; series mostly up to 54.1 µM; activity change, negative = inhibition: at the top concentration
# How it was run: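 Unlinked Zika NS2B hydrophilic domain–NS3 protease complex at 25 nM in 10 mM Tris-HCl pH 8.0, 0.01% Tween 20, with an AMC peptide substrate. Fluorescence change (340/450 nm) over 15 min at room temperature, normalized to controls, fitted to 4-parameter Hill.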
row,SMILES,"activity change, negative = inhibition"
1,CC(C)Oc1cccc(NC(=O)c2ccccc2C(F)(F)F)c1,-3.54% [at 104 µM]
2,CC(C)(O)C=CC(=O)[C@](C)(O)[C@H]1[C@H](O)C[C@]2(C)[C@@H]3CC=C4[C@@H](C=C(O)C(=O)C4(C)C)[C@]3(C)C(=O)C[C@@]12C,1.83%
3,CC(=O)OCC1=C(C(=O)O)N2C(=O)[C@@H](N)[C@@H]2SC1,8.58%
4,CCC1(CCC(C)C)C(=O)NC(=O)NC1=O,3.05% [at 104 µM]
5,Cc1ccc(Cl)c(O)c1,1.71%
6,CC(=Cc1csc(C)n1)[C@@H]1C[C@H]2O[C@@H]2CCC[C@H](C)[C@@H](O)[C@@H](C)C(=O)C(C)(C)[C@@H](O)CC(=O)O1,8.76%
7,Nc1ccc(Sc2ccc(N)cc2)cc1,3.99% [at 104 µM]
8,Cc1cc(O)ccc1Cl,-0.786%
9,Cc1c(N)nc([C@H](CC(N)=O)NC[C@@H](N)C(N)=O)nc1C(=O)N[C@H](C(=O)N[C@@H](C)[C@H](O)[C@@H](C)C(=O)N[C@@H](C(=O)NCCc1nc(-c2nc(C(=O)NCCC[S+](C)C)cs2)cs1)[C@@H](C)O)C(O[C@H]1O[C@H](CO)[C@H](O)[C@@H](O)[C@@H]1O[C@H]1O[C@H](CO)[C@@H](O)[C@H](OC(N)=O)[C@H]1O)c1cnc[nH]1 (some centres undefined),5.2%
10,C1=C2CCCN[C@H]2[C@@H]2C[C@H]1[C@@H]1CCCCN1C2,10.5%
11,C[C@]12CC[C@H]3[C@@H](CCC4=CC(=O)CC[C@@]43C)[C@H]1CC[C@H]2O,1.08%
12,C=C[C@@H]1CN2CCC1C[C@H]2[C@H](O)c1ccnc2ccccc12 (some centres undefined),-5.26%
13,CC(C)(O)C(=O)Nc1ccc([N+](=O)[O-])c(C(F)(F)F)c1,6.95%
14,Fc1cc(Br)ccc1CBr,0.795%
15,COCCOCCO,-6.81% [at 104 µM]
16,C[C@@H]1CC[C@@]2(OC1)O[C@H]1C[C@H]3[C@@H]4CC=C5C[C@@H](O[C@@H]6O[C@H](CO)[C@@H](O[C@@H]7O[C@@H](C)[C@H](O)[C@@H](O)[C@@H]7O)[C@H](O)[C@@H]6O[C@@H]6O[C@@H](C)[C@H](O)[C@@H](O)[C@@H]6O)CC[C@]5(C)[C@@H]4CC[C@]3(C)[C@@H]1[C@H]2C,-0.756%
17,CC(C)(C)C(O)C(Oc1ccc(Cl)cc1)n1cncn1 (centres undefined),1.18% [at 104 µM]

row,SMILES,"activity change, negative = inhibition"
1,CO[C@H]1CCC(O[C@H]2C[C@H]([C@]3(C)CC[C@]4(C[C@H](O)[C@@H](C)[C@@H]([C@@H](C)C=C(C)C(=O)[C@H](C)C[C@H](C)C(=O)O)O4)O3)O[C@]3(O[C@@H]([C@H]4O[C@@](O)(CO)[C@H](C)C[C@H]4C)C[C@H]3C)[C@H]2C)O[C@H]1C (some centres undefined),5.87%
2,CCO/N=C(\CC)C1=C(O)CC(c2c(C)cc(C)cc2C)CC1=O (centres undefined),-4.17% [at 104 µM]
3,CCOC(=O)c1c(C(C#N)=CN)c2ccc(Cl)c(Cl)c2n1C,5.22%
4,CC1(C)CC/C(=C/c2ccc(Cl)cc2)C1(O)Cn1cncn1 (centres undefined),4.09% [at 104 µM]
5,C/C=C(/C)C(=O)O[C@H]1C(C)=C2[C@H]([C@@H]1OC(=O)CCCCCCC)[C@@](C)(OC(C)=O)C[C@H](OC(=O)CCC)[C@@]1(O)[C@H]2OC(=O)[C@@]1(C)O,14.1%
6,COc1ccc2c(c1)CN(C)CC2c1ccc(Cl)c(Cl)c1 (centres undefined),8.3%
7,O=C(O)CCCOc1ccc(Cl)cc1Cl,-3.76% [at 104 µM]
8,Nc1ccc([N+](=O)[O-])cc1,-3.84% [at 104 µM]
9,COC1=CC(C)=C[C@@H](C)[C@@H](O)[C@@H](C)CC(C)=CC=C[C@H](OC)[C@H]([C@@H](C)[C@@H](O)[C@H](C)[C@@]2(O)C[C@@H](O)[C@H](C)[C@@H](C(C)C)O2)OC1=O,-0.984%
10,C#CC1(O)CCC2C3CCC4=CC(=O)CCC4(C)C3CCC21C (centres undefined),1.46%
11,O=C1CCC[C@@H]2[C@H]3CCCN4CCC[C@@H](CN12)[C@@H]34,1.98%
12,C=CC(=O)NCNC(=O)C=C,-0.251% [at 104 µM]
13,ClC1=C(Cl)[C@]2(Cl)[C@@H]3[C@@H]4C[C@@H]([C@H]5O[C@@H]45)[C@@H]3[C@@]1(Cl)C2(Cl)Cl,-12.5% [at 104 µM]
14,Oc1ccc2c3c1O[C@H]1[C@@H](O)C=C[C@H]4[C@@H](C2)NCC[C@@]341,1.57% [at 104 µM]
15,CC(C)[C@H]1C(=O)N[C@H](CO)Cc2c[nH]c3cccc(c23)N1C,0.236%
16,CN[C@@H]1Cc2cccc3[nH]c(=O)n(c23)C1,14.7%
17,CN(C)NC(=O)CCC(=O)O,2.15%
